# About 83,000 compounds went through this panel and 20% of them were active in at least one assay; those are over-represented in the sample as a whole.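 The endpoint reported here, percent growth, reads 100 for growth as untreated, 0 for no net growth and -100 for all cells dead.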 Values without a mark were called inactive. Active and inactive are the calls of the source. The calls were made as follows: active = growth percent below 10; inactive = the rest.
# Experiments:
# Test in all cases: NCI-60 one-dose screen, 48 h (100 = growth as untreated, 0 = no growth, -100 = all killed)
# Conditions in all cases: 10 µM unless noted
# NCI-H23 lung = system: NCI-H23 lung
# NCI-H226 lung = system: NCI-H226 lung
# NCI-H322M lung = system: NCI-H322M lung
# HOP-62 NSCLC = system: HOP-62 NSCLC
# NCI-H460 lung = system: NCI-H460 lung
# HOP-92 NSCLC = system: HOP-92 NSCLC
# NCI-H522 lung = system: NCI-H522 lung
# 786-0 renal = system: 786-0 renal
# COLO 205 colon = system: COLO 205 colon
# DU-145 prostate = system: DU-145 prostate
# K-562 leukemia = system: K-562 leukemia
# MALME-3M melanoma = system: MALME-3M melanoma
# MDA-MB-231 breast = system: MDA-MB-231 breast
# RXF 393 renal = system: RXF 393 renal
# SF-268 CNS = system: SF-268 CNS
# SF-295 CNS = system: SF-295 CNS
# SF-539 CNS = system: SF-539 CNS
# UACC-257 melanoma = system: UACC-257 melanoma
# M14 melanoma = system: M14 melanoma
# A549/ATCC NSCLC = system: A549/ATCC NSCLC
Structure (SMILES),growth (NCI-H23 lung),growth (NCI-H226 lung),growth (NCI-H322M lung),growth (HOP-62 NSCLC),growth (NCI-H460 lung),growth (HOP-92 NSCLC),growth (NCI-H522 lung),growth (786-0 renal),growth (COLO 205 colon),growth (DU-145 prostate),growth (K-562 leukemia),growth (MALME-3M melanoma),growth (MDA-MB-231 breast),growth (RXF 393 renal),growth (SF-268 CNS),growth (SF-295 CNS),growth (SF-539 CNS),growth (UACC-257 melanoma),growth (M14 melanoma),growth (A549/ATCC NSCLC)
COc1cc2c(cc1-c1c(C)noc1C)ncc1nc(C3CC3)n([C@H](C)COC(F)F)c12,65.4%,58.1%,47.8%,43.4%,60.7%,37%,27.4%,51.6%,25.1%,72.4%,30.4%,80.4%,51%,53.9%,71.2%,56.8%,39.4%,36.3%,44.2%,–
CN(C)c1ccc(-c2ccc(-c3ccc(C(=N)N)c(F)c3)s2)cc1,-67.1% (active),-60.1% (active),0.0772% (active),-75.2% (active),-77.5% (active),-79.4% (active),-61.4% (active),-93.7% (active),–,-93.7% (active),-34.3% (active),71.3%,-78.4% (active),-83.2% (active),-56.9% (active),-88.1% (active),-93% (active),111%,97.5%,-83.2% (active)
Nc1c2c(nc3ccc(Cl)cc13)CC(c1ccc(O)cc1)CC2=O (stereo unspecified),61.2%,90.5%,56.2%,56.4%,23.2%,88.4%,43.6%,57.5%,–,72.9%,18.5%,52.6%,68.5%,74.2%,65.3%,36.2%,50.8%,78.2%,21.8%,59.5%
COC1=C(Br)C(=O)C(OC)=C(Br)C1=O,105%,102%,98.1%,111%,106%,153%,86.3%,103%,–,109%,31.7%,102%,–,119%,111%,111%,108%,94.4%,105%,102%
COc1ccc(C2c3ccccc3NC(=O)N2C2CCN(C)CC2)c(OC)c1 (stereo unspecified),100%,94.1%,95.9%,101%,101%,79.9%,89.5%,102%,–,105%,93.1%,88.1%,91.9%,97.1%,98.2%,90.6%,95.2%,–,85.3%,103%
Clc1ccccc1-c1nc(Nc2nc3ccccc3s2)nc(C(Cl)(Cl)Cl)n1,76.4%,95%,24.6%,40.5%,1.36% (active),55.6%,88.4%,75.8%,–,15.9%,50.8%,79.6%,14.5%,16.7%,81.7%,37.8%,32.8%,83.9%,80.1%,18%
O=C1CCCC=CC[C@H]2C=C(Cl)C(=O)C2=CC[C@H](CCCCC(F)(F)F)OC(=O)CCCC=CC[C@H]2C=C(Cl)C(=O)C2=CC[C@H](CCCCC(F)(F)F)OC(=O)CCCC=CC[C@H]2C=C(Cl)C(=O)C2=CC[C@H](CCCCC(F)(F)F)O1,65.2% [6.25 µM],113% [6.25 µM],99.1% [6.25 µM],85.9% [6.25 µM],89.6% [6.25 µM],126% [6.25 µM],34.4% [6.25 µM],108% [6.25 µM],80% [6.25 µM],62.4% [6.25 µM],32.1% [6.25 µM],106% [6.25 µM],51.5% [6.25 µM],86% [6.25 µM],82.8% [6.25 µM],107% [6.25 µM],93% [6.25 µM],79.3% [6.25 µM],59.5% [6.25 µM],–
COc1ccc(-n2c(/C=C/c3ccc(O)c(OC)c3)cc(/C=C/c3ccc(O)c(OC)c3)nc2=O)cc1,42.5%,70.7%,83.6%,63.4%,78%,79.8%,29.3%,82.8%,–,68.9%,11.8%,85%,43.8%,45.4%,41.4%,82.3%,39%,82.2%,40.4%,79.1%
CC1(C)CC[C@]2(CO)CC[C@]3(C)C(=CC[C@@H]4[C@@]5(C)CC[C@H](NCO)C(C)(C)[C@@H]5CC[C@]43C)[C@@H]2C1,-64.8% (active),43.1%,7.27% (active),-32.1% (active),-70.5% (active),22.2%,-29.5% (active),-80% (active),-71.5% (active),-49.9% (active),-36.8% (active),-76.3% (active),-80% (active),-88% (active),63.1%,-30.5% (active),-18.5% (active),10.5%,-53% (active),–
Nc1nc2c(c(=O)[nH]1)C(c1ccc3c(c1)OCO3)C=C(C(=O)O)N2 (stereo unspecified),109%,115%,114%,115%,110%,117%,106%,98.3%,119%,112%,99.7%,101%,121%,120%,112%,94.2%,101%,97%,112%,–
COc1cc(/C=N/NC(=S)NNC(=S)NC2CCCCC2)cc(OC)c1OC,97.4%,91.2%,93.7%,94.8%,–,91.2%,89.3%,102%,102%,92.5%,88.6%,95.2%,77.2%,95.6%,102%,98.7%,94.8%,107%,95.2%,–

# From PubChem BioAssay (NCI)
